# Data: publication PMC7862700, “An all-to-all approach to the identification of sequence-specific readers for epigenetic DNA modifications on cytosine”
# Legend:
# Assay in all cases: DAPPL (digital affinity profiling via proximity ligation, sequencing); 10 mM Tris-HCl pH 7.5, 50 mM NaCl, 1 mM DTT, 4% glycerol, room temperature, 30 min; GST-TFs on glutathione beads, 16-mer random dsDNA library, 0.1% formaldehyde crosslink after washing; high values mean tight binding
# FLI1 = target: T1, FLI1 (Homo sapiens, UniProt Q01543 1-452); settings: protein: recombinant; tags: N-terminal GST; dsDNA, one strand shown
# T1 sequence: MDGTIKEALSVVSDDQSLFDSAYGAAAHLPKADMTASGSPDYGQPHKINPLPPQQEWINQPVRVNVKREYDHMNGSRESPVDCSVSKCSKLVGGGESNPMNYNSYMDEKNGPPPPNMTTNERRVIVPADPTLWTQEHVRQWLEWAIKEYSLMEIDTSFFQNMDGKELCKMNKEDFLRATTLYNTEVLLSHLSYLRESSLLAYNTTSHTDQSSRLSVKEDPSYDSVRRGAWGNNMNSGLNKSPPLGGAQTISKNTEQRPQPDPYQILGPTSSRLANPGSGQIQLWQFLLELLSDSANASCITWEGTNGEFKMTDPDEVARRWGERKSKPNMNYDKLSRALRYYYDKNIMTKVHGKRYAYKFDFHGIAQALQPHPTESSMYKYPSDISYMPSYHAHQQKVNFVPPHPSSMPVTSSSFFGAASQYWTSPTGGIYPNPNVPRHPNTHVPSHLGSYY
# How it was run: (§1)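 Human transcription factors were made in yeast as GST fusions, captured on glutathione beads and barcoded with DNA. With a tag-only sample included, the pool was incubated with 200 nmole of a random double-stranded 16-mer DNA library in Tris/NaCl/DTT/glycerol buffer at room temperature for 30 min, then crosslinked with 0.1% formaldehyde after washing, ligated by proximity, amplified and sequenced. For binding signal, each hexamer's read frequency for a factor is divided by its frequency for the tag-only sample.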
# ELK1 = target: T2, ELK1 (Homo sapiens, UniProt P19419 1-428); settings: protein: recombinant; tags: N-terminal GST; dsDNA, one strand shown
# T2 sequence: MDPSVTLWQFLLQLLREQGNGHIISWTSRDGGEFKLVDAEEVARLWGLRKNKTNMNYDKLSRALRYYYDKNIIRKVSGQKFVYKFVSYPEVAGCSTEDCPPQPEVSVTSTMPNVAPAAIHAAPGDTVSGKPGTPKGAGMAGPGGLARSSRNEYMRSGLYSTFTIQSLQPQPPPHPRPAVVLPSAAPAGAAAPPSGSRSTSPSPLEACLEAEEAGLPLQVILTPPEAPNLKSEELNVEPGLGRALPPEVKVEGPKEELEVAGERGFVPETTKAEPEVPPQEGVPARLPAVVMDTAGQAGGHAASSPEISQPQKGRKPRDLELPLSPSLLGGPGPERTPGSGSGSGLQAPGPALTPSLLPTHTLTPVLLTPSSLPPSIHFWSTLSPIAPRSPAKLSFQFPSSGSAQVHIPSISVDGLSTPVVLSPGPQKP
# How it was run: as §1
# GABPA = target: T3, GABPA (Homo sapiens, UniProt Q06546 1-454); settings: protein: recombinant; tags: N-terminal GST; dsDNA, one strand shown
# T3 sequence: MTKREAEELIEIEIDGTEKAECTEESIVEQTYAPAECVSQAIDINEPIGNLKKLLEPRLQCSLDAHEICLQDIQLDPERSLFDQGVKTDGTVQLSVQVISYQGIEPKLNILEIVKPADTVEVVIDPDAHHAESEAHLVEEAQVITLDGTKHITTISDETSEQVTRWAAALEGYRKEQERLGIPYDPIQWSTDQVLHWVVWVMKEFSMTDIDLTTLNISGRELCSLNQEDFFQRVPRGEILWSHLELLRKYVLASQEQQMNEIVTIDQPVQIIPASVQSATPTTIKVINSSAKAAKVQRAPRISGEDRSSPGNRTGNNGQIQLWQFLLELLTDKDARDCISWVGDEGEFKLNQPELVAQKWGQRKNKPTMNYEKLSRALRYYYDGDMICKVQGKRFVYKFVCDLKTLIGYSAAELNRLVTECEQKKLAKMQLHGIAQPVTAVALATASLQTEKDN
# How it was run: as §1
# ERG = target: T4, ERG (Homo sapiens, UniProt P11308 1-479); settings: protein: recombinant; tags: N-terminal GST; dsDNA, one strand shown
# T4 sequence: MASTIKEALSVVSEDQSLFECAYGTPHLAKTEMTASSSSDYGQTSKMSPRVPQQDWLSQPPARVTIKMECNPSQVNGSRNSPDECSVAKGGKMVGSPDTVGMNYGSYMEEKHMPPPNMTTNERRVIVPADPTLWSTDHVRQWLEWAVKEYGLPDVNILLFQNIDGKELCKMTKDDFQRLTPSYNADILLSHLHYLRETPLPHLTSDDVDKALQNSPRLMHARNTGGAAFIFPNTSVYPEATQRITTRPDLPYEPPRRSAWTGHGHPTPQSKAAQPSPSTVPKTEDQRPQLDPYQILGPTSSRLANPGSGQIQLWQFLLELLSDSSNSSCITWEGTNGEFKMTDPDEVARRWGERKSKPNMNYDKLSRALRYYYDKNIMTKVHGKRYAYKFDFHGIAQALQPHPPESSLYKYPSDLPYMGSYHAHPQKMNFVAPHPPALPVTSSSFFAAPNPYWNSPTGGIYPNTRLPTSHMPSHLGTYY
# How it was run: as §1
# ELF1 = ELF1 (Homo sapiens, UniProt P32519 1-619); settings: protein: recombinant; tags: N-terminal GST; dsDNA, one strand shown
# How it was run: as §1
# EHF = target: T5, EHF (Homo sapiens, UniProt Q9NZC4 1-300); settings: protein: recombinant; tags: N-terminal GST; dsDNA, one strand shown
# T5 sequence: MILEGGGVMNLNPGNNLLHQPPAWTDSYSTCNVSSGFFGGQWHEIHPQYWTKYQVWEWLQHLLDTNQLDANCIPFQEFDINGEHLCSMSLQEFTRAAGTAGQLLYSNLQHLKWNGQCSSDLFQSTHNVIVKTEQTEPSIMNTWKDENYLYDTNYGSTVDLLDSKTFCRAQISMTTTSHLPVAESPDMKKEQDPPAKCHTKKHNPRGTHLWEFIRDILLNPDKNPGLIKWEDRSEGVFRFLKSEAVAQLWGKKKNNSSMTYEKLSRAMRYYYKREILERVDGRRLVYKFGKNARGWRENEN
# How it was run: as §1
# SPI1 = SPI1 (Homo sapiens, UniProt P17947 1-270); settings: protein: recombinant; tags: N-terminal GST; dsDNA, one strand shown
# How it was run: as §1
# SPIB = SPIB (Homo sapiens, UniProt Q01892 1-262); settings: protein: recombinant; tags: N-terminal GST; dsDNA, one strand shown
# How it was run: as §1
# ELK3 = target: T6, ELK3 (Homo sapiens, UniProt P41970 1-407); settings: protein: recombinant; tags: N-terminal GST; dsDNA, one strand shown
# T6 sequence: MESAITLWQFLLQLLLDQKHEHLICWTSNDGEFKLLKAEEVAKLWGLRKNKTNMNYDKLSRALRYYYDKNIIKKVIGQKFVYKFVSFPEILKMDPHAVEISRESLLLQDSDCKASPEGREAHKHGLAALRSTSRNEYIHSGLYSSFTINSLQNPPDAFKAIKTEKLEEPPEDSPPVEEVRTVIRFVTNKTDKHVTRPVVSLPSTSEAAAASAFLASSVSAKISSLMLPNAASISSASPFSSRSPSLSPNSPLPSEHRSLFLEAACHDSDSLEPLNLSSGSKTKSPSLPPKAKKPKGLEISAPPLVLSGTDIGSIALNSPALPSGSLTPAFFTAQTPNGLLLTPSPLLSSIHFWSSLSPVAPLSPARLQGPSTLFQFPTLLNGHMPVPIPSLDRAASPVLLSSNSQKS
# How it was run: as §1
# FEV = target: T7, FEV (Homo sapiens, UniProt Q99581 1-238); settings: protein: recombinant; tags: N-terminal GST; dsDNA, one strand shown
# T7 sequence: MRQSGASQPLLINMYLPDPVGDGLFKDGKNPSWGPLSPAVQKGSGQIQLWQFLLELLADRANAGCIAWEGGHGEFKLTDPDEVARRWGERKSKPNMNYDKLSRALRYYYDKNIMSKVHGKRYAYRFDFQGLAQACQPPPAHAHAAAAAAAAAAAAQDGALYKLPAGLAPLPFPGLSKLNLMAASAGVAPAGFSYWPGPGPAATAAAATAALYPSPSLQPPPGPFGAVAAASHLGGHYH
# How it was run: as §1
# ETV5 = ETV5 (Homo sapiens, UniProt P41161 1-510); settings: protein: recombinant; tags: N-terminal GST; dsDNA, one strand shown
# How it was run: as §1
# HSF1 = HSF1 (Homo sapiens, UniProt Q00613 1-529); settings: protein: recombinant; tags: N-terminal GST; chain copies: 3; dsDNA, one strand shown
# How it was run: as §1
# SPIC = target: T8, SPIC (Homo sapiens, UniProt Q8N5J4 1-248); settings: protein: recombinant; tags: N-terminal GST; dsDNA, one strand shown
# T8 sequence: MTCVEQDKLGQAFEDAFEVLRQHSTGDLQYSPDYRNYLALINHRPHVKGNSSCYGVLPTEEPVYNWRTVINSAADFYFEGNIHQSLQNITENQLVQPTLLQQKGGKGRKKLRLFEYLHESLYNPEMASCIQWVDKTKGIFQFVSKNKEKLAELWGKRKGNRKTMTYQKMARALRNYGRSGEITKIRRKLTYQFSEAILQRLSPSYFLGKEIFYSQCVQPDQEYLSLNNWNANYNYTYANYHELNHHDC
# How it was run: as §1
# ELF4 = ELF4 (Homo sapiens, UniProt Q99607 1-663); settings: protein: recombinant; tags: N-terminal GST; dsDNA, one strand shown
# How it was run: as §1
# ELK4 = target: T9, ELK4 (Homo sapiens, UniProt P28324-2 1-405); settings: protein: recombinant; tags: N-terminal GST; dsDNA, one strand shown
# T9 sequence: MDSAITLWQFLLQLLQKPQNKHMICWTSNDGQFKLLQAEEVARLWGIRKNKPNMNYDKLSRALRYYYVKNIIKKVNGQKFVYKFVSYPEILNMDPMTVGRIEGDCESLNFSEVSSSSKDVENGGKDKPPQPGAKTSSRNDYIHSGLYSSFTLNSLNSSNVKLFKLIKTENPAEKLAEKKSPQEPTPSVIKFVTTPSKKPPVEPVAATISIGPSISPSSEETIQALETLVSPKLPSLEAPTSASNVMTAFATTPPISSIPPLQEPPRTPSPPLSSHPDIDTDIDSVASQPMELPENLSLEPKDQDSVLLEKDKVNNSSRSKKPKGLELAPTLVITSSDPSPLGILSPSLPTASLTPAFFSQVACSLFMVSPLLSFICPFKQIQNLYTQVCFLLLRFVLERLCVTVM
# How it was run: as §1
# ETV2 = target: T10, ETV2 (Homo sapiens, UniProt O00321 1-342); settings: protein: recombinant; tags: N-terminal GST; dsDNA, one strand shown
# T10 sequence: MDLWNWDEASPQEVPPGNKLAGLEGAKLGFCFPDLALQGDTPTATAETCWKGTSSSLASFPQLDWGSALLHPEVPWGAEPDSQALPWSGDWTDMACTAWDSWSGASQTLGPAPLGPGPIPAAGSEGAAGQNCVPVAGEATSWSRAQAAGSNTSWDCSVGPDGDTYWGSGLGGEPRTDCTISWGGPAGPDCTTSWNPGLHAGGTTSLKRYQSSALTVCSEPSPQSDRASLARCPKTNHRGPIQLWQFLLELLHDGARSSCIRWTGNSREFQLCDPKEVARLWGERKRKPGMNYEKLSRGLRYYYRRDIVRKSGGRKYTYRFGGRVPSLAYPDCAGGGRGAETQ
# How it was run: as §1
# ELF3 = target: T11, ELF3 (Homo sapiens, UniProt P78545 1-371); settings: protein: recombinant; tags: N-terminal GST; dsDNA, one strand shown
# T11 sequence: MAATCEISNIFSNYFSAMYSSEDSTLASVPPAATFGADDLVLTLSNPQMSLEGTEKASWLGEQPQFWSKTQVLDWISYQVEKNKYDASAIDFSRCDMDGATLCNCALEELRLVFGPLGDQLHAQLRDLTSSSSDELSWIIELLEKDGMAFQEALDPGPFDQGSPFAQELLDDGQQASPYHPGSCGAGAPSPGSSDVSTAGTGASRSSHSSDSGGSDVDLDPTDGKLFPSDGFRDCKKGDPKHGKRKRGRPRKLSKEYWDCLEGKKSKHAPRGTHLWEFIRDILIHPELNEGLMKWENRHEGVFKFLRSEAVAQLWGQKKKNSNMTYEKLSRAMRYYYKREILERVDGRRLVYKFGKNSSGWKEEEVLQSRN
# How it was run: as §1
# CRX = CRX (Homo sapiens, UniProt O43186 1-299); settings: protein: recombinant; tags: N-terminal GST; dsDNA, one strand shown
# How it was run: as §1
# ETV1 = ETV1 (Homo sapiens, UniProt P50549 1-477); settings: protein: recombinant; tags: N-terminal GST; dsDNA, one strand shown
# How it was run: as §1
# ETV1, sequence (P50549 whole entry): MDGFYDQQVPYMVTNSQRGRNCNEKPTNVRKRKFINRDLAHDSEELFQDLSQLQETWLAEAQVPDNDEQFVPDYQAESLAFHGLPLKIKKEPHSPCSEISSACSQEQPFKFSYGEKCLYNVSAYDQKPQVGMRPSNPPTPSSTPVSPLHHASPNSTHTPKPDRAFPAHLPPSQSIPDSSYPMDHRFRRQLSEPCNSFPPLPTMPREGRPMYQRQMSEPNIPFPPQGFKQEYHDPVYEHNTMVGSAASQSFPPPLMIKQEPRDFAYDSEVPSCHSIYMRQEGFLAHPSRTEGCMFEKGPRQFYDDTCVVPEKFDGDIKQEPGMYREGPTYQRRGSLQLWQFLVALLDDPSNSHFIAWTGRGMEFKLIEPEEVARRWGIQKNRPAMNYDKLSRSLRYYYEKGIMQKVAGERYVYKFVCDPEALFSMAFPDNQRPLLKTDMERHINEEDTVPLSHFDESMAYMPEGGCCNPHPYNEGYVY
# SPIB, sequence (Q01892 whole entry): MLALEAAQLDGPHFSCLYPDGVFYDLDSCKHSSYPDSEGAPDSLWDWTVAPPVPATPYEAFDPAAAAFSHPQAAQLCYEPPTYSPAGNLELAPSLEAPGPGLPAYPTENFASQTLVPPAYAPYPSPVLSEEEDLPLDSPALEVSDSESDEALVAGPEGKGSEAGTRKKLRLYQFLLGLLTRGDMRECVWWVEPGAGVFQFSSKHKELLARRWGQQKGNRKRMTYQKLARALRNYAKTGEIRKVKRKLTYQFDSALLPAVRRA
# CRX, sequence (O43186 whole entry): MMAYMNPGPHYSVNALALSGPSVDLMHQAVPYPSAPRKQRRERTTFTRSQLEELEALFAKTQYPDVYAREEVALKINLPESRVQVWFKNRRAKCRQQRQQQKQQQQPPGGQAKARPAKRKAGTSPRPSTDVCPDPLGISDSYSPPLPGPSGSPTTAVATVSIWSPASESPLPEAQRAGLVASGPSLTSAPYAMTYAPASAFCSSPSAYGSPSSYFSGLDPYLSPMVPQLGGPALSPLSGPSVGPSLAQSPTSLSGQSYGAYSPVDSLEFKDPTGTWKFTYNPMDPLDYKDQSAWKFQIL
# ELF4, sequence (Q99607 whole entry): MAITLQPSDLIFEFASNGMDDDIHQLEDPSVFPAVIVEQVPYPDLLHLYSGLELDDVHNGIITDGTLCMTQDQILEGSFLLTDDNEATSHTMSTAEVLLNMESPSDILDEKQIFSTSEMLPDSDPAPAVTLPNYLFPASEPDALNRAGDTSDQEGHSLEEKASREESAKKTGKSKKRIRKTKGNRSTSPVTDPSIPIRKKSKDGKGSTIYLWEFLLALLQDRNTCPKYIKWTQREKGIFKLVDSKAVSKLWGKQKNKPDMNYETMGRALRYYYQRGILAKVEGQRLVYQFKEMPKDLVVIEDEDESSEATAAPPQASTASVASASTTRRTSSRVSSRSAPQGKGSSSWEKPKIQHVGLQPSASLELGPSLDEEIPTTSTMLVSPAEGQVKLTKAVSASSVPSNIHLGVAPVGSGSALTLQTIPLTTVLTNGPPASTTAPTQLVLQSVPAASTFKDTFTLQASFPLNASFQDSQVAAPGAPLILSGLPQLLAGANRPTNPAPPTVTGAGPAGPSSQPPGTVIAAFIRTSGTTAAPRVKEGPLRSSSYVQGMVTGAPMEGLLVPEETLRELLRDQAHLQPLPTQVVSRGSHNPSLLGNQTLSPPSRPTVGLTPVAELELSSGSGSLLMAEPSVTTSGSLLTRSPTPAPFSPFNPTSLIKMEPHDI
# ETV5, sequence (P41161 whole entry): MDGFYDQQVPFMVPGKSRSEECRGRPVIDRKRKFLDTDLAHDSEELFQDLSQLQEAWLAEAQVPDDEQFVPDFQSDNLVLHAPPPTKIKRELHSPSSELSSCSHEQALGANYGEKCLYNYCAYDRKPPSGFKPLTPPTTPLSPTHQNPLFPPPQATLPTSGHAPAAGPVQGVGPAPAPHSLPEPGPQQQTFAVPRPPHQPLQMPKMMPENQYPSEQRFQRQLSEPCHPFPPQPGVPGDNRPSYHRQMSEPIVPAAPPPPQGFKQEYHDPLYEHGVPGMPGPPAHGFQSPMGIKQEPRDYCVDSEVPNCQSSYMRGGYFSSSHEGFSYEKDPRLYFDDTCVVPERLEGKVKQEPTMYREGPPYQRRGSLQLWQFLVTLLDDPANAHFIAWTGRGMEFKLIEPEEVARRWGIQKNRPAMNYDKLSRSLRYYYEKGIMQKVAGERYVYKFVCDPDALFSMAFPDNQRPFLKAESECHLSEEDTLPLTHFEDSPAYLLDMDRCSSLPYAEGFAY
# ELF1, sequence (P32519 whole entry): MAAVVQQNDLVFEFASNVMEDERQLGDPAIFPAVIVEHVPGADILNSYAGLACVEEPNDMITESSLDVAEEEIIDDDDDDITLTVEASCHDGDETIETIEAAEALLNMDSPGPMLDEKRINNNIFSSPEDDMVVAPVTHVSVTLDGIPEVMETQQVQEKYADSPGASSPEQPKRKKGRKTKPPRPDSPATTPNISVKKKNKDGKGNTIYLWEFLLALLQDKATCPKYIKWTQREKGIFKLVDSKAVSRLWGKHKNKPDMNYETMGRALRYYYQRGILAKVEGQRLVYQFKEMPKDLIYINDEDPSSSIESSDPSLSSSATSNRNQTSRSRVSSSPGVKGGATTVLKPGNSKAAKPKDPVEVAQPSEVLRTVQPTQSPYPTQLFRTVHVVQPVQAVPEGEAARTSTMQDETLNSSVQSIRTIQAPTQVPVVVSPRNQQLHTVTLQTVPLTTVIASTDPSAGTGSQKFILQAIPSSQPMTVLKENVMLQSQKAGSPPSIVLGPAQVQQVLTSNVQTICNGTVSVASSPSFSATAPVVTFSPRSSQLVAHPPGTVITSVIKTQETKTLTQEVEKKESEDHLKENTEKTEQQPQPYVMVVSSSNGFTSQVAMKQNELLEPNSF
# HSF1, sequence (Q00613 whole entry): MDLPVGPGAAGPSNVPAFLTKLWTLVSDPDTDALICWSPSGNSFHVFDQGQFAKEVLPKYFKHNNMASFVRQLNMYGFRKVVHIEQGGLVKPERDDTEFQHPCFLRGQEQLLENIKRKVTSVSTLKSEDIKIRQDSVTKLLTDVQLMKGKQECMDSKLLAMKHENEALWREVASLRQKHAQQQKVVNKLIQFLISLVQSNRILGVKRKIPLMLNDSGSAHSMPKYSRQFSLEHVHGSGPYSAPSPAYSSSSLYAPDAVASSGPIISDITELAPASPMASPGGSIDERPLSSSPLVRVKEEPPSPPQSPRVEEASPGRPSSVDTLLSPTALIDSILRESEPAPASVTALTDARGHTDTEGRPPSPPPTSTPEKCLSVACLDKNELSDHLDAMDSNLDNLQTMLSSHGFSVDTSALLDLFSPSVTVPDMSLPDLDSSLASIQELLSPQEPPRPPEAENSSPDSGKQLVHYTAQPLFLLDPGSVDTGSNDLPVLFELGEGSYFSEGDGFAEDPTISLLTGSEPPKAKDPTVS
sequence,measurement,setting,value
TTCGAG,binding signal,FLI1,"1.18 fold enrichment (6-mer frequency, TF over GST control)"
same,binding signal,ELK1,"1.23 fold enrichment (6-mer frequency, TF over GST control)"
same,binding signal,GABPA,"1.31 fold enrichment (6-mer frequency, TF over GST control)"
same,binding signal,ERG,"1.14 fold enrichment (6-mer frequency, TF over GST control)"
same,binding signal,ELF1,"1.25 fold enrichment (6-mer frequency, TF over GST control)"
same,binding signal,EHF,"1.19 fold enrichment (6-mer frequency, TF over GST control)"
same,binding signal,SPI1,"1.21 fold enrichment (6-mer frequency, TF over GST control)"
same,binding signal,SPIB,"1.31 fold enrichment (6-mer frequency, TF over GST control)"
same,binding signal,ELK3,"1.3 fold enrichment (6-mer frequency, TF over GST control)"
same,binding signal,FEV,"1.21 fold enrichment (6-mer frequency, TF over GST control)"
same,binding signal,ETV5,"1.28 fold enrichment (6-mer frequency, TF over GST control)"
same,binding signal,HSF1,"4.43 fold enrichment (6-mer frequency, TF over GST control)"
same,binding signal,SPIC,"1.13 fold enrichment (6-mer frequency, TF over GST control)"
same,binding signal,ELF4,"1.29 fold enrichment (6-mer frequency, TF over GST control)"
same,binding signal,ELK4,"1.26 fold enrichment (6-mer frequency, TF over GST control)"
same,binding signal,ETV2,"1.14 fold enrichment (6-mer frequency, TF over GST control)"
same,binding signal,ELF3,"1.25 fold enrichment (6-mer frequency, TF over GST control)"
same,binding signal,CRX,"1.96 fold enrichment (6-mer frequency, TF over GST control)"
same,binding signal,ETV1,"1.37 fold enrichment (6-mer frequency, TF over GST control)"
